Data on 75 compounds can be found in publication PMC4552634, “A New Set of Chemical Starting Points with Plasmodium falciparum Transmission-Blocking Potential for Antimalarial Drug Discovery” (PLoS ONE, 2015).

As usually defined, the % Inhibition is the change of the read-out against control, counted positive when it falls.

Molecules are shown by their SMILES. Among all 13,000 compounds or so, about 3,200 (25%) showed an effect of 50% or more. Some of the results follow.

This assay has as its system P. falciparum stage V gametocytes. Set-up: BacTiter-Glo ATP luminescence viability of purified stage V gametocytes in 384-well plates, per cent inhibition versus DMSO. Conditions: 48 h, 5 µM; inhibitor.
For the compound `Cc1cc(NC(=O)Nc2ccc3nc(C)oc3c2)c2cc(Cl)ccc2n1` [TCMDC-140076], the “% Inhibition” value was 38.43%.
For `Cn1ncc2c3c(CCN4CCC(NCc5cc6c(cn5)OCCO6)CC4)c(Cl)cnc3ccc21` [TCMDC-136008] the value was 9.388%; for `O=C(CN1CCN(C(=O)c2ccco2)CC1)Nc1ccc(Br)cc1Cl` [TCMDC-124619], -12.46%.
For the compound `Cc1cc(N)c2cc(NC(=O)c3cccc4ccccc34)ccc2n1` [TCMDC-139378], the “% Inhibition” value worked out at 63.27%.
Consider `Cc1cccc2[nH]c(-c3ccc(-c4cccc(CNCCCNS(C)(=O)=O)c4)cc3)nc12` [TCMDC-133082], for which the “% Inhibition” value worked out at -3.877%.
On to `O=C(/C=C/c1ccc(Cl)cc1)NCCCCCN1CCC(C(=O)Nc2ccc(Cl)cc2)CC1` [TCMDC-136115], for which the “% Inhibition” value is reported as 64.6%.
For `Cc1cccc(C)c1CNc1ccnc2ccccc12` [TCMDC-132169] the value was -38.56%; for `COC(=O)c1cccc(CNCc2cccc(-c3ccc(-c4nc5cccc(C)c5[nH]4)cc3)c2)c1.O=C(O)C(F)(F)F` [TCMDC-132952], 25.59%.
`CN1CCN(CCCCCNc2c3ccccc3nc3ccccc23)CC1` [TCMDC-137541]: the “% Inhibition” value is 96.5%.
On to `CCCCCN1CCCC(CNS(=O)(=O)c2cccc(C(=O)Nc3ccc(C(F)(F)F)cc3)c2)C1` (stereo not drawn) [TCMDC-133672], for which the “% Inhibition” value is -63.4%.
For `COc1ccc2c(NN=Cc3ccccc3Cl)cc(C)nc2c1` [TCMDC-142079] the value was 78.38%; for `O=S(=O)(NCCN1CCCC1)c1ccc(-c2cccc(CNCc3ccc(F)cc3)c2)cc1F` [TCMDC-132275], 25.81%.
As to `CC(C)(C)c1cc(C(=O)N2CCC(c3ccccn3)CC2)n(Cc2ccccc2)n1` [TCMDC-133770], the “% Inhibition” value is recorded as -53.32%.
For the compound `CCc1cccc(-n2nc(OCC(=O)NC3CCCC3)c3cccnc32)c1` [TCMDC-125160], the “% Inhibition” value came to 5.355%.
With `CC1(C)N=C(N)N=C(N)N1OCCCCOc1ccc(Cl)cc1C1CCCCC1` [TCMDC-131659], the “% Inhibition” value was found to be 106.8%.
Turning to `CC(=O)C1(c2ccccc2)CCN(CCC2(c3ccc(Cl)c(Cl)c3)CN(C(=O)CC(C)C)CCO2)CC1` (stereo not drawn) [TCMDC-135324], the “% Inhibition” value is given as -34.64%.
As for `Cc1cc(CN2C(=O)C(c3ccccc3)(c3ccccc3)N=C2N)c(C(F)(F)F)o1` [TCMDC-132305], the “% Inhibition” value is listed as 6.087%.
Regarding `COc1ccc2c(NN=Cc3cccnc3)cc(C)nc2c1` [TCMDC-142037], the “% Inhibition” value came to 80.26%.
The figure for `COc1cccc(C(=O)NCc2cccs2)c1Oc1ccccc1` [TCMDC-141236] is 3.513%.
With `COC(=O)c1cc(C(=O)CN(Cc2ccccc2)C(C)C)ccc1O` [TCMDC-131766], the “% Inhibition” value was determined as 18.13%.
For the compound `COc1cc(Cc2cnc(N)nc2N)cc(OC)c1OCCCCCN1C(=O)c2ccccc2C1=O` [TCMDC-138036], the “% Inhibition” value is on record as 16.13%.
`CN1CCN(c2cc3c(cc2Br)CCN3C(=O)Nc2ccc(-c3cnc4ccccc4c3)cc2)CC1` [TCMDC-139280]: the “% Inhibition” value is given as 14.3%.
The figure for `CC(C#N)Cc1ccc(-c2cnc(N)c3cc(-c4ccnc(N)n4)ccc23)cc1` (stereo not drawn) [TCMDC-134547] is 15.83%; for `c1ccc(N2CCN(c3cc(-c4cccnc4)nc(-c4ccncc4)n3)CC2)nc1` [TCMDC-125418] it is 44.02%; for `O=C(Nc1cccc(-c2ccc(-c3nc4ccc(F)cc4[nH]3)cc2)c1)c1cccnc1` [TCMDC-136923] it is 8.252%.
In the case of `Cc1ccc(C)c(NC(=O)Nc2ccc(C)c(-c3ccc(C(=O)Nc4ccncc4)cc3)c2)c1` [TCMDC-133703], the “% Inhibition” value is given as -9.34%.
Consider `C=CCc1cc(Br)ccc1OCCCOc1c(N)nc(N)nc1N` [TCMDC-131367], for which the “% Inhibition” value was 16.05%.
For `Cc1ccc2c(c1)c(-c1ccccc1)c(-c1ccccc1)n2CC(O)CN1CCN(CC=Cc2ccccc2)CC1` (stereo not drawn) [TCMDC-123998] the value was 27.39%; for `Cc1ccc(Nc2cc(C)nn2-c2nc(C)cc(=O)[nH]2)cc1` [TCMDC-123713], 62.43%; for `CNCCCCCCc1ccc(CC(C)NCC(O)c2cccc(Cl)c2)cc1` (stereo not drawn) [TCMDC-131495], 95.63%.
`CC=CC(=O)N1CCN(c2nccc(-c3ccc(C(C)(C)C)cc3)n2)CC1` [TCMDC-124777]: the “% Inhibition” value was 7.647%.
As to `O=C(Nc1ccc(F)cc1F)NC1CCN(CCCCCNC(=O)C2CC2c2ccc(Cl)c(Cl)c2)CC1` (stereo not drawn) [TCMDC-136253], the “% Inhibition” value is given as -52.54%.
`c1csc(-c2nc(NCC3CCCO3)ncc2-c2ccsc2)n1` (stereo not drawn) [TCMDC-125365]: the “% Inhibition” value is recorded as 7.159%.
For the compound `CCCOc1ccc2ccccc2c1CNCCCCCCNCc1c(OCCC)ccc2ccccc12` [TCMDC-137966], the “% Inhibition” value worked out at 143.6%.
Turning to `COCCN(C)CCCOc1cc2c(cc1OC)ncn2-c1cc(OCc2ccccc2C(F)(F)F)c(C(N)=O)s1` [TCMDC-135214], the “% Inhibition” value was 33.23%.
For `CN(C)c1cccc(CN2CC=C(c3c[nH]c4ccc(Cl)cc34)CC2)c1` [TCMDC-138946] the value was 8.82%; for `CCOc1cc(-c2nnc3[nH]c(=O)n(C)c(=O)c3n2)ccc1OC(C)C` [TCMDC-124558], -22.82%.
For `O=C(NCc1ccccc1)NC(CCCN1CCC(Oc2cccc(Cl)c2)CC1)c1ccc(Cl)c(Cl)c1` (stereo not drawn) [TCMDC-141903] the value was -17.97%.
As for `c1ccn2c(-c3ncnc(NCc4ccc5c(c4)CCO5)n3)cnc2c1` [TCMDC-135175], the “% Inhibition” value stood at 28.7%.
For `Fc1ccc(-c2cncc(Nc3ccncc3)n2)cc1` [TCMDC-134499] the value was 21.35%; for `O=C(NC1CCC(CCN2Cc3ccc(Br)cc3C2)CC1)c1cccc(-c2cccnc2)c1` (stereo not drawn) [TCMDC-139603], 36.86%; for `Oc1ccc(Cl)cc1-c1cc(C(F)(F)F)nc(-c2ccccc2)n1` [TCMDC-123665], 32.7%.
As to `CN1CCN(Cc2cccc(Nc3nccc(Nc4ccc(Oc5ccccc5)cc4)n3)c2)CC1` [TCMDC-138614], the “% Inhibition” value was found to be -13.87%.
On to `COc1cc(Nc2nccc(N3CCC(NC(=O)c4cccc(NC(C)=O)c4)C3)n2)cc(OC)c1OC` (stereo not drawn) [TCMDC-133622], for which the “% Inhibition” value is on record as -17.51%.
In the case of `CC(C)N1CCN(C(CN2CCN(CCCOc3ccccc3-c3ccccc3)CC2)c2ccc(F)cc2)CC1` (stereo not drawn) [TCMDC-135499], the “% Inhibition” value is listed as 44.69%.
The figure for `OC(c1ccc2ccccc2c1)C1CN(CCc2ccccc2)CCC1(O)c1ccccc1` (stereo not drawn) [TCMDC-131995] is 4.082%.
On to `Cn1c(NC(=O)CCCCCNC(=O)c2ccc(O)c(-c3ccc(Cl)c(Cl)c3)c2)nc2ccccc21` [TCMDC-140880], for which the “% Inhibition” value is recorded as 4.339%.
The figure for `Cc1cc(NC(=O)Nc2cccc(Cl)c2Cl)c2ccccc2n1` [TCMDC-138971] is 10.53%.
Take `COc1cccc(C=CC(=O)N(CCN)Cc2ccccc2)c1` [TCMDC-137725]: the “% Inhibition” value was -7.766%.
The figure for `CCN(CC)C(=NC(=N)NCc1ccc(Cl)cc1)NCCCCCCNC(=NC(=N)NCc1ccc(Cl)cc1)N(CC)CC` [TCMDC-131817] is 120%; for `CC(C)NCc1cccc(-c2ccc(-c3nc4ccccc4[nH]3)cc2)c1` [TCMDC-132746] it is 23.3%.
Take `Cc1cnc(-c2ccc(NC(=O)c3coc4ccc(N5CC(C)N(C)C(C)C5)cc34)cc2)o1` (stereo not drawn) [TCMDC-141361]: the “% Inhibition” value is recorded as 27.19%.
For `CN(C)CCCOc1cccc(CCNCc2cccc(Oc3ccc(Cl)cc3)c2)c1` [TCMDC-140091] the value was 58.44%; for `COc1ccc2c(c1)CC(C)(C)NC2CCCCCCCCC1NC(C)(C)Cc2cc(OC)ccc21` (stereo not drawn) [TCMDC-137935], 92.87%.
`Cc1c(F)cc(C(=O)NC2CC2)cc1-c1ccc2c(cnn2S(=O)(=O)c2ccc(Cl)s2)c1` [TCMDC-135232]: the “% Inhibition” value is recorded as 32.9%.
The figure for `CN1CC[C@@H](Oc2cc(NC(=O)Nc3ccc(Cl)c(C(F)(F)F)c3)ccc2Cl)C1` [TCMDC-136149] is 23.18%; for `NC1CCN(c2nc(NCCCc3ccc(O)cc3)nc(NCc3ccccc3-c3ccccc3)n2)CC1` [TCMDC-133390] it is 36.08%.
The figure for `Clc1cccc(Nc2ccc3c(N4CCCCC4)ncnc3n2)c1` [TCMDC-134937] is 52.12%; for `O=C(Nc1ccccc1)N(Cc1ccc(-c2cccc(CNC3CCCC3)c2)cc1)C1CCN(Cc2ccccc2)CC1` [TCMDC-140601] it is 107.8%; for `COc1ccc(S(=O)(=O)N2CCC3(CC2)OCC(=O)NC3c2ccc(Cl)c(Cl)c2)cc1` (stereo not drawn) [TCMDC-133797] it is 8.685%.
For the compound `CC1(C)N=C(N)N=C(N)N1c1ccc(Oc2ccccc2)cc1` [TCMDC-137712], the “% Inhibition” value is listed as 1.861%.
As for `CN(c1ccc(C(=O)N[C@@H](CCC(=O)O)C(=O)O)cc1)S(=O)(=O)c1ccc2nc(N)[nH]c(=O)c2c1` [TCMDC-137344], the “% Inhibition” value is 2.989%.
The figure for `CN1CCC(N(Cc2ccc(-c3ccc(C(F)(F)F)cc3)cc2)C(=O)Cn2c(SCc3cccc(F)c3F)cc(=O)c3c2CCC3)CC1` [TCMDC-141319] is 92.96%; for `COc1cccc(OC)c1CN1CCC(N(C)CCCCCCCCN2CCC(OC(=O)Nc3ccccc3-c3ccccc3)CC2)CC1` [TCMDC-134684] it is 106.8%; for `Cc1noc(C)c1C(=O)N1CCCC(c2[nH]c3c(C)cccc3c2-c2ccncc2)C1` (stereo not drawn) [TCMDC-125361] it is 56.42%.
For `CC(C)C[C@H](NC(=O)c1cc2ccccc2s1)C(=O)N[C@H]1CCN(Cc2ccc(OCCCN(C)C)c(Cl)c2)C1` [TCMDC-140291] the value was 44.54%.
In the case of `CS(=O)(=O)c1ccccc1CNC(=O)c1ccc(-c2ccc(-c3nc4cc(C(F)(F)F)ccc4[nH]3)s2)cc1` [TCMDC-132507], the “% Inhibition” value is 9.09%.
For `COCCNCc1ccc(-c2ccc3c(Nc4ccc(Cl)cc4F)ccnc3c2)o1` [TCMDC-138390] the value was 17.71%; for `Cc1ccc(NC(=O)c2ccc(CN3CCCN(CC4CCCCC4)CC3)cc2)cc1F` [TCMDC-136393], -36.95%.
With `CNc1nc(N/N=C/c2cc3c(cc2[N+](=O)[O-])OCO3)nc(Nc2cccc(C(F)(F)F)c2)n1` [TCMDC-124216], the “% Inhibition” value is given as 15.24%.
As to `CCOC(=O)C1=C(C)NC2=C(C(=O)C(C(=O)OC)C(C)C2)C1c1cc(Br)c(OCC)c(OC)c1` (stereo not drawn) [TCMDC-125139], the “% Inhibition” value was 94.17%.
Turning to `Cc1c(Cc2ccccc2Cl)cnc2nc(N)nc(N)c12` [TCMDC-137245], the “% Inhibition” value is reported as 7.074%.
The figure for `COc1c(C2CCN(CCN3CCC(NC(=O)c4ccc(-c5ccc(C(F)(F)F)cc5)cc4)CC3)CC2)ccc2c1CCCC2` [TCMDC-138857] is 16.95%; for `NC(N)=NN=Cc1c2ccccc2c(Cl)c2cc(Cl)ccc12` [TCMDC-137903] it is 96.19%.
The figure for `COc1ccc(OC)c(NC(=O)CSc2nc(-c3ccccc3Cl)ns2)c1` [TCMDC-124547] is 60.03%.
